Results from PubChem BioAssay AID1906 (The Scripps Research Institute Molecular Screening Center, 2009).
Hit rate of the full screen: of about 300,000 compounds, about 1,500 (0.5%) were called active.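 How the source made its calls: active means inhibition above the mean of all tested compounds plus 3 SD, set per screening campaign (cut at about 17% in these data); inactive means the rest.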 The full list was thinned out, with actives kept by preference.

System: cathepsin L1 (Fasciola hepatica)
Assay: Fasciola hepatica cathepsin L1 inhibitors, primary screen, counter-screen for PFM18AAP inhibitor project, biochemical, QFRET, fluorogenic peptide substrate (AID 1906);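 further: 0% = plate median of test compound wells and 100% = 1 µM Z-Phe-Ala-diazomethylketone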
Details: recombinant F. hepatica cathepsin L1, Z-Leu-Arg-MCA fluorescence; at 5.96 µM; hits give high values

SMILES | inhibition
CCOCCCNc1c(CC)c(C)c(C#N)c2nc3ccccc3n12 | 2.01% (inactive)
CCC(C)NC(=O)c1cc(Cl)ccc1OC (stereo unspecified) | 0.5% (inactive)
COc1ccc(F)cc1S(=O)(=O)NCC(c1ccc2c(c1)OCO2)N1CCN(C)CC1 (stereo unspecified) | 4.62% (inactive)
Cc1ccc(C(=O)COC(=O)CCN2C(=O)C3C4CCC(C4)C3C2=O)cc1C (stereo unspecified) | 8.56% (inactive)
Cc1cc(NC(=O)CCC(=O)N(c2ccccc2)C(C(=O)NC2CCCC2)c2ccncc2)no1 (stereo unspecified) | -1.79% (inactive)
CCOC(=O)/C(=N\Nc1ccccc1Cl)N(C)C1CCS(=O)(=O)C1 (stereo unspecified) | -2.25% (inactive)
Cc1ccc(NC(=S)N(Cc2ccco2)C(C)c2cccs2)cc1 (stereo unspecified) | 22.4% (active)
Cc1ccc(-n2c(C)cc(/C=N\NC(=O)CC(=O)NC(C)C)c2C)cc1 | -0.88% (inactive)
Cc1ccc(C)c(Cn2nnc3c(=O)[nH]c(C(=O)Nc4ccc(F)cc4)nc32)c1 | 0.39% (inactive)
Cc1ccc(Cl)c(NC(=O)CN2CCN(C=O)CC2)c1 | -5.16% (inactive)
O=C(CCl)NNc1cccc(Cl)n1 | 87.5% (active)
O=c1[nH]c(SCc2cccc(F)c2)nc2ccccc12 | -0.09% (inactive)
COCCCN(C(=S)Nc1c(C)cc(C)cc1C)C(C)c1ccncc1 (stereo unspecified) | -2.52% (inactive)
O=C1CCCCC1Sc1ccc(Cl)cc1[N+](=O)[O-] (stereo unspecified) | -1.08% (inactive)
Cc1cnc(C(=O)Oc2cccc(Cl)c2Cl)cn1 | -0.8% (inactive)
CCC(=O)Nc1nc(OC)cc(OC)n1 | 3.53% (inactive)
COc1ccccc1Oc1ccc(N/C=C2/CCCC2=O)cc1 | 6.01% (inactive)
CCc1noc(C)c1C(=O)NNC(=O)c1ccc(F)cc1 | 18.8% (active)

SMILES | inhibition
Cc1cc(C)c(C#N)c(SCc2ccccc2C(=O)O)n1 | -2.52% (inactive)
O=C(NCc1cccc(Cl)c1)C1CCN(c2nnc(N3CCCC3=O)s2)CC1 | -5.47% (inactive)
CCOc1cc(N2CCOCC2)c(OCC)cc1NC(=O)COc1cccc2cccnc12 | -0.24% (inactive)
O=C(Nc1cccnc1Oc1ncnc2cc(Cl)ccc12)c1ccc(F)cc1 | 19.2% (active)
CCOC(=O)c1cc2cc3ccccc3cc2oc1=O | 0.07% (inactive)
Cc1ccccc1OCC(=O)Nc1nnc(S(=O)(=O)N2CCCC2)s1 | 3.28% (inactive)
CCOc1cc(/C=C/c2nc3ccccc3c(=O)[nH]2)cc(Br)c1OC | 4.32% (inactive)
CCc1ccccc1NC(=O)CSc1nnc(CCNC(=O)OC(C)(C)C)o1 | -11.2% (inactive)
COC(=O)c1ccc(NC(=O)CSc2nnc(Cc3cccn3C)n2-c2ccc(F)cc2)cc1 | 6.5% (inactive)
O=C(/C=C/c1ccc([N+](=O)[O-])o1)NNC(=O)c1ccc(F)cc1 | 17.7% (active)
Cc1cccc2sc(N(CCCN(C)C)C(=O)CCS(=O)(=O)c3ccccc3)nc12 | 28.5% (active)
CCOC(=O)Nc1sc(C(=O)N(C)C)c(C)c1C(=O)OCC | 3.33% (inactive)
O=C(O)CSCC(=O)Nc1ccc(C(F)(F)F)cc1 | -1.45% (inactive)
O=C(NCc1ccccc1Cl)C1CCCN1S(=O)(=O)c1ccc(F)cc1 (stereo unspecified) | -1.27% (inactive)
COCCN(C(=O)C(C)C)c1nnc(-c2ccc(C(C)(C)C)cc2)s1 | 3.51% (inactive)
O=C(c1ccc(F)cc1)N1CCCC(C(=O)N2CCCCC2)C1 (stereo unspecified) | -2.4% (inactive)
CC[N+](C)(CC)CCC[n+]1c(-c2ccccc2)c2cc(N)ccc2c2ccc(N)cc21 | 108% (active)
O=C1CSC(=S)N1c1ccc(O)cc1 | 2.41% (inactive)
